Measured values: PubChem BioAssay AID1159580 (chemical genetic matrix, 2015)
Screen size: about 5,500 compounds; about 2,000 (36%) were called active. About 18% were inconclusive and are not listed. Cut-off read from the data, not from the text of the source: active = normalized growth mostly below about 0.91 (no sharp cut-off); inconclusive = no clear call, values can overlap the other calls; inactive = mostly above about 0.92. The list shows a part of the results.

Experiment: chemical genetic growth profiling, strain panel (AID 1159580);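 note: tested at 20 µM; growth read once vehicle control cultures reached saturation at 30 °C; 1 = growth at the plate median or of vehicle wells; lower values mean less growth of the strain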
Details: S. cerevisiae deletion strains, growth OD
[1] = locus YDL101C, strain DUN1, hits give low values
[2] = locus YHR030C, strain SLT2, hits give low values
[3] = locus YAL013W, strain DEP1, hits give low values
[4] = locus YBR229C, strain ROT2, hits give low values
[5] = locus YDR150W, strain NUM1, hits give low values
[6] = locus YEL061C, strain CIN8, hits give low values
[7] = locus YGR078C, strain PAC10, hits give low values
[8] = locus YHR087W, strain rtc3, hits give low values
[9] = locus YJR043C, strain POL32, hits give low values
[10] = locus YJR075W, strain HOC1, hits give low values
[11] = locus YKL190W, strain CNB1, hits give low values
[12] = locus YLR039C, strain RIC1, hits give low values
[13] = locus YLR058C, strain SHM2 (second series), hits give low values
[14] = locus YLR085C, strain ARP6, hits give low values
[15] = locus YLR262C, strain YPT6, hits give low values
[16] = locus YML094W, strain GIM5, hits give low values
[17] = locus YMR219W, strain ESC1, hits give low values
[18] = locus YMR263W, strain SAP30, hits give low values
[19] = locus YMR307W, strain GAS1, hits give low values
[20] = locus YNL153C, strain GIM3, hits give low values
[21] = locus YNL298W, strain CLA4 (second series), hits give low values
[22] = locus YNL322C, strain KRE1, hits give low values
[23] = locus YNR030W, strain Alg12, hits give low values
[24] = locus YOL006C, strain TOP1, hits give low values
[25] = locus YPL055C, strain LGE1, hits give low values
[26] = locus YPL241C, strain CIN2, hits give low values
[27] = locus YPR135W, strain CTF4, hits give low values

Measured: normalized growth

CCOC(=O)c1ccc(N=Cc2cc(Cl)cc(Cl)c2O)cc1
inactive: locus YAR019C, strain CDC15, hits give low values 0.934 | locus YBL105C, strain PKC1, hits give low values 0.949 | locus YBR135W, strain CKS1, hits give low values 0.95 | locus YBR136W, strain MEC1, hits give low values 0.954 | locus YBR160W, strain CDC28, hits give low values 0.946 | locus YDL017W, strain CDC7, hits give low values 0.94 | locus YDL028C, strain MPS1, hits give low values 0.946 | [1] 0.946 | locus YDL108W, strain KIN28, hits give low values 0.948 | locus YDL132W, strain cdc53, hits give low values 0.975 | locus YDR052C, strain DBF4, hits give low values 0.95 | locus YDR226W, strain ADK1, hits give low values 0.969 | locus YFL009W, strain cdc4, hits give low values 0.964 | locus YFL029C, strain CAK1, hits give low values 0.923 | locus YFR003C, strain YPI1, hits give low values 0.939 | locus YFR028C, strain CDC14, hits give low values 0.957 | locus YIL147C, strain SLN1, hits give low values 0.937 | locus YJL128C, strain PBS2, hits give low values 0.908 | locus YJR016C, strain ILV3, hits give low values 0.963 | locus YKL193C, strain SDS22, hits give low values 0.957 | locus YMR001C, strain CDC5, hits give low values 0.943 | locus YMR277W, strain FCP1, hits give low values 0.96 | locus YNL006W, strain LST8, hits give low values 0.952 | locus YNL161W, strain CBK1, hits give low values 0.965 | locus YNL207W, strain RIO2, hits give low values 0.951 | locus YNL222W, strain SSU72, hits give low values 0.956 | locus YOL078W, strain AVO1, hits give low values 0.922 | locus YOR329C, strain SCD5, hits give low values 0.942 | locus YPL209C, strain IPL1, hits give low values 0.952 | locus YPR025C, strain CCL1, hits give low values 0.948 | locus YPR106W, strain ISR1, hits give low values 0.958 | locus YPR111W, strain DBF20, hits give low values 0.955 | strain NNK1, hits give low values 0.952 | strain TSCII, hits give low values 0.913
active: locus YDL214C, strain PRR2, hits give low values 0.3 | locus YDR477W, strain SNF1, hits give low values 0.289 | locus YER123W, strain YCK3, hits give low values 0.157 | locus YER133W, strain GLC7, hits give low values 0.344 | locus YFR019W, strain FAB1, hits give low values 0.153 | locus YGR040W, strain KSS1, hits give low values 0.349 | locus YGR052W, strain FMP48, hits give low values 0.257 | locus YGR092W, strain DBF2, hits give low values 0.135 | [2] 0.135 | locus YHR079C, strain IRE1, hits give low values 0.131 | locus YHR082C, strain KSP1, hits give low values 0.2 | locus YHR205W, strain SCH9, hits give low values 0.221 | locus YJL095W, strain BCK1, hits give low values 0.136 | locus YJL157C, strain FAR1, hits give low values 0.181 | locus YJR066W, strain TOR1 (second series), hits give low values 0.289 | locus YJR066W, strain TOR1, hits give low values 0.169 | locus YKL048C, strain ELM1, hits give low values 0.405 | locus YKL067W, strain YNK1, hits give low values 0.274 | locus YKL101W, strain HSL1, hits give low values 0.323 | locus YKL203C, strain TOR2, hits give low values 0.296 | locus YLR113W, strain HOG1, hits give low values 0.166 | locus YLR133W, strain CKI1, hits give low values 0.208 | locus YLR403W, strain SFP1, hits give low values 0.166 | locus YML070W, strain DAK1, hits give low values 0.198 | locus YMR205C, strain PFK2 (second series), hits give low values 0.308 | locus YNL020C, strain ARK1, hits give low values 0.175 | locus YNL183C, strain NPR1, hits give low values 0.229 | locus YNL307C, strain MCK1 (second series), hits give low values 0.175 | locus YOL136C, strain PFK27, hits give low values 0.153 | locus YOR061W, strain CKA2, hits give low values 0.193 | locus YOR119C, strain RIO1, hits give low values 0.368 | locus YOR231W, strain MKK1, hits give low values 0.131 | locus YPL031C, strain PHO85, hits give low values 0.245 | locus YPL153C, strain RAD53, hits give low values 0.213 | locus YPL204W, strain HRR25, hits give low values 0.196 | locus YPL256C, strain CLN2, hits give low values 0.152

CCOC(=O)c1ccc(NC(=S)N2CCOCC2)cc1
inactive: [3] 1.01 | [4] 0.979 | locus YCL061C, strain MRC1, hits give low values 0.939 | [1] 0.978 | [5] 0.945 | [6] 0.985 | [7] 0.99 | [2] 0.956 | [8] 0.974 | [9] 0.962 | [10] 0.947 | [11] 1.01 | [12] 1 | [13] 1.02 | [14] 0.991 | [15] 1 | [16] 0.978 | [17] 0.999 | [18] 0.933 | [19] 0.965 | [20] 0.982 | [21] 0.951 | [22] 1.01 | [23] 1.01 | [24] 0.805 | [25] 0.888 | [26] 0.988 | [27] 0.972

CCOC(=O)c1ccc(N2CCOCC2)c(N=Cc2cc(Cl)ccc2O)c1
active: [4] 0.901 | locus YDL134C, strain PPH21, hits give low values 0.781 | [6] 0.757 | [7] 0.892 | [2] 0.266 | [10] 0.855 | [11] 0.678 | [12] 0.434 | [14] 0.508 | [15] 0.38 | [16] 0.822 | [19] 0.41 | [21] 0.754 | [23] 0.885 | [24] 0.323 | [27] 0.516
inactive: [3] 0.94 | [1] 0.928 | [5] 0.91 | [8] 0.915 | [9] 0.946 | [13] 0.96 | [17] 0.947 | [18] 0.917 | [20] 0.951 | [22] 0.99 | [25] 0.884 | [26] 0.908
